The results in this text go back to PubChem BioAssay.

Activity calls are given as the source filed them. Unless noted, the rule behind the calls is not given here.

Assay [1] can be described thus: HepG2 liver cancer cell viability effects, profiling panel, resazurin fluorescence, 24 h, PK04 Diversity Set (AID 1172). Note: test concentration not given here. The settings on record: higher = more signal.
A short description of assay [2]: basal S. cerevisiae growth modulation, no modifier, primary screen, OD600, strain BY4716, 24 h, basal condition (AID 1173). The settings on record: OD600, 24 h, higher = more signal, called active from +8 up or from −8 down.
Assay [3] is described as follows: MM1S myeloma cell viability, profiling panel, resazurin fluorescence, basal, 24 h, PK04 Diversity Set (AID 1174).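 Note: MM1S multiple myeloma cell line; test concentration not given here.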 The settings on record: higher = more signal, called active from +8 up or from −8 down.
In assay [4] the target is Dihydroorotate dehydrogenase (quinone), mitochondrial (Plasmodium falciparum (isolate 3D7)) (UniProt Q08210). Nature of the assay: PfDHODH enzyme inhibitors, primary screen, biochemical, C-terminal His tag, absorbance 600 nm (AID 1175).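 Note: recombinant parasite enzyme with a five histidine tag at its C terminus; test concentration not given here.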 As to conditions: DCIP absorbance 600 nm, higher = more signal, called active from +8 up or from −8 down.
Dihydroorotate dehydrogenase (quinone), mitochondrial (Plasmodium falciparum (isolate 3D7)), sequence (Q08210 whole entry, looked up): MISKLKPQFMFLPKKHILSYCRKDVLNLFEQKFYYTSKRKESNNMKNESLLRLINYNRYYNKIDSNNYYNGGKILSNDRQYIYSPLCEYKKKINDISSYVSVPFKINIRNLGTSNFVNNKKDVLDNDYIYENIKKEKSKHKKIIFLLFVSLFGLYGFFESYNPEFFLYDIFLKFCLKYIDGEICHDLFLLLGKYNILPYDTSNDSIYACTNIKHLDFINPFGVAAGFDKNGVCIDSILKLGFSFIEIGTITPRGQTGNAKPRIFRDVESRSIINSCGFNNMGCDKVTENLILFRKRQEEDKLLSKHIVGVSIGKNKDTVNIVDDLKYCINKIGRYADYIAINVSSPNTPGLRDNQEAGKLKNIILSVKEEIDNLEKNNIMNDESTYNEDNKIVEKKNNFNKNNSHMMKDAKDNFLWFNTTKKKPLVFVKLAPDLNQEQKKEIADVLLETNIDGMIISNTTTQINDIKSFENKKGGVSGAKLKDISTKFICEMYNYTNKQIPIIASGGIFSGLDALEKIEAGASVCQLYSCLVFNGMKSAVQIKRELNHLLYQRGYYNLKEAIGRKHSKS
Assay [5] can be described thus: P. aeruginosa biofilm formation inhibitors, primary screen, strain PAO1, LB-PBS medium, absorbance 600 nm (AID 1176). Note: test concentration not given here. As to conditions: P. aeruginosa PAO1 growth/biofilm, A600, 12 h; higher = more signal.
Assay [6] in a line: S. cerevisiae RM11-1a growth modifiers, primary screen, strain RM11-1a, OD600, basal, 24 h (AID 1177).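 Note: cultures grown under basal conditions with no added stressor; test concentration not given here.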 The settings on record: OD600, 24 h, higher = more signal, called active from +8 up or from −8 down.
Assay [7] can be described thus: E. coli acrAB mutant growth effects, primary screen, E. coli filamentation inducers, strain DRC39, OD650, 24 h (AID 1178).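 Note: growth measured as culture turbidity by optical density at 650 nm; test concentration not given here.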 The settings on record: higher = more signal, called active from +8 up or from −8 down.
Assay [8] is described as follows: E. coli acrAB mutant growth effects, primary screen, E. coli filamentation inducers, strain DRC39, OD650, 48 h (AID 1179).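 Note: screen aims at cell division blockers that make cells filament.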 The settings on record: E. coli DRC39 delta-acrAB growth, higher = more signal, called active from +8 up or from −8 down.
Assay [9] is described as follows: RPMI8226 myeloma cell viability, profiling panel, resazurin fluorescence, basal, 24 h, PK04 Diversity Set (AID 1180).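 Note: RPMI8826 multiple myeloma cell line at 5000 cells per well; test concentration not given here.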 As to conditions: higher = more signal.
Assay [10] concerns the target E3 ubiquitin-protein ligase XIAP (Homo sapiens) (UniProt P98170). Nature of the assay: XIAP binders, primary screen, biophysical, small-molecule microarray, fluorescence 635 nm (AID 1181).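 Note: score merges 667 nm emission and signal to noise over triplicate slides.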 As to conditions: small-molecule microarray binding, higher = more signal.

E3 ubiquitin-protein ligase XIAP (Homo sapiens), sequence (P98170 whole entry, looked up): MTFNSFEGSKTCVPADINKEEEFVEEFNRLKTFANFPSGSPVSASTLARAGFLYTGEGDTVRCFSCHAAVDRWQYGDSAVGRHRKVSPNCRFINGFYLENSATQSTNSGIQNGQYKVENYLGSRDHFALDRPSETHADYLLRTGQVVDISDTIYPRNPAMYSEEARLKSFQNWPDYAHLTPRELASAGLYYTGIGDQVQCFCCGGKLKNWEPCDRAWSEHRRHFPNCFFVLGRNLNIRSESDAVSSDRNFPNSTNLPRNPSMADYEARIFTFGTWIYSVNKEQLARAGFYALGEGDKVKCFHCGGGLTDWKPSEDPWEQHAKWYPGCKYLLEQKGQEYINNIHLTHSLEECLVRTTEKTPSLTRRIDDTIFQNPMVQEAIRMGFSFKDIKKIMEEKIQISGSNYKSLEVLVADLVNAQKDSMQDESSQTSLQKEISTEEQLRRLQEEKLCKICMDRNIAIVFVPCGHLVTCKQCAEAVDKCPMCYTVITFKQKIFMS

`CC1CC/C=C\[C@H]2OC34C=CCN(Cn5nnc6ccccc65)C(=O)[C@H]3N(CCCCCCO)C(=O)[C@@H]4C2C(=O)O1` (stereo not given in full): the z-score in assay [1] was 0.535; in [2], -0.705 (inactive); in assay [3] it was 0.501 (inactive); in [5], 0.137 (inactive); in [6], 0.85 (inactive); in [7] it was 0.816 (inactive). For the same compound, the z-score in assay [8] is 0.703 (inactive); in assay [9] it was 1.16. The composite z-score was -0.374 (inactive) in [4] and -0.244 in assay [10].

Consider `CCOC(=O)C[C@H]1[C@H](OC(=O)c2ccccc2-c2ccccc2)[C@@H](NC(=O)C2CCCCC2)c2cc(OCCCO)ccc2N1C(=O)c1ccc2ccccc2n1`, for which the z-score in assay [1] was -0.872; in [2], 0.818 (inactive); in assay [3] it was -0.0667 (inactive); in assay [5], -0.177 (inactive); in [6] it was 0.743 (inactive); in assay [7] it was -0.53 (inactive). For the same compound, the z-score was -0.12 (inactive) in assay [8] and 0.131 in [9]. Moreover, the composite z-score in assay [4] is 0.338 (inactive); in [10] it was -0.0351.

`CCOC(=O)C1=CC[C@@H](c2ccc(OC)cc2)N(S(=O)(=O)c2ccc(C)cc2)[C@H]1CC`: the z-score was 0.0292 in [1]; -1.82 (inactive) in assay [2]; -0.289 (inactive) in assay [3]; 0.505 (inactive) in assay [5]; -0.0802 (inactive) in assay [6]; 0.608 (inactive) in assay [7]. Moreover, the z-score in [8] is 1.87 (inactive); in assay [9], -0.793. For the same compound, the composite z-score was -1.04 (inactive) in [4] and -0.321 in [10].

As for `COC(=O)C(CC#Cc1ccc2c(c1)[C@]1(C(=O)N2)[C@H](C(=O)N2CCc3cc(OC)c(OC)cc3C2)[C@H]2C(=O)O[C@H](c3ccccc3)[C@H](c3ccccc3)N2[C@@H]1c1ccccc1OCCO)C(=O)OC`, the z-score was -0.553 in assay [1]; 1.79 (inactive) in assay [2]; -1.03 (inactive) in assay [3]; 3.81 (inactive) in assay [5]; 2.83 (inactive) in assay [6]; 0.154 (inactive) in assay [7]. Further, the z-score in [8] was 0.618 (inactive); in assay [9], -0.705. Further, the composite z-score in assay [4] is -7.03 (inactive); in assay [10], -0.11.

Consider `C[N+](C)(C)CCCCNC(=O)[C@H]1C[C@H]2C(=O)N[C@@H](Cc3ccccc3)C(=O)N2[C@H]1c1cccc(OCCO)c1`, for which the z-score is -3.26 in assay [1]; 1.07 (inactive) in assay [2]; -0.476 (inactive) in assay [3]; 0.544 (inactive) in assay [5]; 0.103 (inactive) in assay [6]; 0.548 (inactive) in assay [7]. The z-score was 0.779 (inactive) in [8] and -0.863 in assay [9]. Besides, the composite z-score was -30.8 (active) in assay [4] and 0.459 in [10].

For `CC(C)C(O)C1C=CC2C(=O)NC(=O)C2N1Nc1ccccn1` (stereo not given), the z-score in [1] is -0.984; in [2] it was 0.754 (inactive); in [3], -1.69 (inactive); in assay [5], 0.612 (inactive); in assay [6], 0.696 (inactive); in [7], -1.03 (inactive). Also, the z-score in assay [8] is 0.125 (inactive); in assay [9], -1.23. The results for the composite z-score in assay [4] and in assay [10] were 0.48 (inactive) and 0.106, respectively.

Regarding `COCCCN1C(=O)[C@@]2(c3ccc([N+](=O)[O-])cc3)CC(=O)N(CC34CC5CC(CC(C5)C3)C4)[C@@H]2c2ccc(CO)cc21`, the z-score in [1] was -0.35; in assay [2], 1.09 (inactive); in assay [3] it was -0.566 (inactive); in assay [5] it was 0.792 (inactive); in assay [6], 0.0202 (inactive); in assay [7], 0.2 (inactive). Moreover, the z-score in assay [8] is 0.334 (inactive); in assay [9], -0.79. The results for the composite z-score in assay [4] and in assay [10] were -6.02 (inactive) and 0.113, respectively.

With `[N-]=[N+]=NCc1ccccc1[C@@H]1OC(c2ccc(OCCCO)cc2)=N[C@]1(Cc1ccccc1N=[N+]=[N-])C(=O)NCC(O)CO` (stereo not given in full), the z-score is -0.897 in assay [1]; -0.815 (inactive) in assay [2]; -0.954 (inactive) in assay [3]; 0.507 (inactive) in assay [5]; 0.628 (inactive) in [6]; -0.0582 (inactive) in [7]. Further, the values for the z-score in [8] and in assay [9] were 0.625 (inactive) and -1.47, respectively. In addition, the composite z-score in [4] was -0.728 (inactive); in assay [10] it was 0.243.

For the compound `CC=CC(O)C1C=CC2C(=O)NC(=O)C2N1Nc1ccc(Cl)cc1Cl` (stereo not given), the z-score was -1.2 in assay [1]; -11.4 (active) in assay [2]; -1.53 (inactive) in [3]; 0.723 (inactive) in [5]; 1.52 (inactive) in assay [6]; -0.427 (inactive) in assay [7]. The values for the z-score in assay [8] and in assay [9] were -0.356 (inactive) and -1.68, respectively. The composite z-score in assay [4] was 0.733 (inactive); in assay [10], -0.113.

`CC(=O)c1ccc(C(O)C2C=CC3C(=O)N(c4ccccc4)C(=O)C3N2Nc2ccc(C(C)C)cc2)cc1` (stereo not given): the z-score was -0.866 in assay [1]; -0.829 (inactive) in assay [2]; -1.44 (inactive) in assay [3]; 0.503 (inactive) in assay [5]; 0.677 (inactive) in assay [6]; 0.481 (inactive) in assay [7]. In addition, the results for the z-score in assay [8] and in assay [9] were 0.463 (inactive) and -0.721, respectively. Further, the composite z-score in assay [4] was 0.774 (inactive); in assay [10], 0.102.

Take `CN(C)CCCNC(=O)[C@@]1(C)c2ccccc2C(=O)N(Cc2ccc(OC(F)(F)F)cc2)[C@H]1c1ccc(CO)cc1`: the z-score was -0.732 in assay [1]; -1.69 (inactive) in assay [2]; -1.18 (inactive) in [3]; 0.236 (inactive) in [5]; -0.164 (inactive) in assay [6]; 0.967 (inactive) in assay [7]. The figures for the z-score in assay [8] and in assay [9] were -1.26 (inactive) and 0.415, respectively. Also, the composite z-score was -0.397 (inactive) in assay [4] and -0.156 in assay [10].

Consider `O=C1C[C@@](C(=O)O)(c2ccc([N+](=O)[O-])cc2)[C@@H](c2ccc(CO)cc2)N1C1CCCCC1`, for which the z-score in assay [1] is -0.562; in assay [2], 0.408 (inactive); in [3] it was -0.544 (inactive); in assay [5] it was -0.0123 (inactive); in assay [6], 1.3 (inactive); in assay [7], 0.576 (inactive). Moreover, the z-score was -0.199 (inactive) in [8] and 0.0311 in assay [9]. The figures for the composite z-score in [4] and in assay [10] were -0.0999 (inactive) and -0.193, respectively.

As for `NC(=O)N1C(=O)C2C(C1=O)C1C=C(CCCO)C2C(c2ccc(CN3CCCC3)cc2)N1Cc1sc2ccccc2c1Cl` (stereo not given), the z-score was -0.968 in [1]; -2.06 (inactive) in assay [2]; -1.29 (inactive) in assay [3]; 0.0721 (inactive) in assay [5]; -0.243 (inactive) in [6]; -0.291 (inactive) in assay [7]. The z-score was -0.693 (inactive) in assay [8] and -1.04 in [9]. Also, the composite z-score was 0.574 (inactive) in [4] and -0.167 in [10].
